Data on 14 compounds can be found in PubChem BioAssay (NCATS).

Test [1] is described as follows: qHTS profiling of the MIPE4 collection as inhibitors of Plasmodium falciparum (3D7) proliferation (AID 743344).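 Further: scaled between DMSO vehicle wells and 0.29 µM artemisinin as full inhibition.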 As to conditions: P. falciparum 3D7 in erythrocytes, SYBR Green DNA fluorescence, 72 h; at 28.5 µM. The method, boiled down: (§1)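 Parasite DNA was quantified by SYBR Green I fluorescence (ex 485, em 535 nm) after overnight lysis in saponin/Triton buffer at room temperature. Cultures at 0.3% parasitemia and 2.5% hematocrit were first exposed to compound for 72 h at 37 C; signals were normalised to artemisinin (0.29 uM) and vehicle wells.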
In general terms: Quantitative high-throughput screening tests each substance at several concentrations.

Test [2] in a line: qHTS profiling of the MIPE4 collection as inhibitors of Plasmodium falciparum (DD2) proliferation (AID 743345). As to conditions: P. falciparum Dd2 in erythrocytes, SYBR Green DNA, 72 h; at 28.5 µM unless noted. The gist of the method:
as §1

Test [3] in a line: qHTS profiling of the MIPE4 collection as inhibitors of Plasmodium falciparum (DD2) proliferation (Rep 2) (AID 743346). As to conditions: P. falciparum Dd2 in erythrocytes, SYBR Green DNA, 72 h; at 28.5 µM. The gist of the method:
as §1

Test [4] in a line: qHTS profiling of the MIPE4 collection as inhibitors of Plasmodium falciparum (HB3) proliferation (AID 743347).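 Further: plate controls were DMSO vehicle wells for no effect and artemisinin wells for full effect.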 Particulars: P. falciparum HB3 in erythrocytes, SYBR Green DNA, 72 h; at 28.5 µM. The gist of the method:
as §1

The compound `O=C(N[C@@H](COc1ccc2[nH]c(=O)[nH]c2c1)c1ccccc1)c1cccn(Cc2ccc(F)c(F)c2)c1=O` registered a parasite growth, % of DMSO control in test [1] of 50.5%. In addition, in test [2], the parasite growth remaining, % of DMSO control (lower = more inhibition) amounted to 85.6%. Moreover, the parasite growth, % of control (lower = inhibition) in test [3] worked out at 75.9%. In addition, the growth, % of control in test [4] was 63.1%.
In turn, `CC1=C(O)C(=O)C=C2C1=CC=C1[C@@]2(C)CC[C@@]2(C)[C@@H]3C[C@](C)(C(=O)O)CC[C@]3(C)CC[C@]12C` had a parasite growth, % of DMSO control in test [1] of 8.49%. The parasite growth remaining, % of DMSO control (lower = more inhibition) in test [2] worked out at 7.57%. For the same compound, in test [3], the parasite growth, % of control (lower = inhibition) amounted to 16.2%. The compound further showed a growth, % of control in test [4] of 8.31%.
Take `C[C@@H]1CC[C@H]2[C@@H](C)C(=O)O[C@@H]3O[C@@]4(C)CC[C@H]1[C@]32OO4`: in test [1], the parasite growth, % of DMSO control was determined as 22.6%. The parasite growth remaining, % of DMSO control (lower = more inhibition) in test [2] stood at 7.95%. This compound also had a parasite growth, % of control (lower = inhibition) in test [3] of 7.78%. The same compound yielded a growth, % of control in test [4] of 7.52%.
Compound `N#C[C@H](O[C@@H]1O[C@H](CO[C@@H]2O[C@H](CO)[C@H](O)[C@H](O)[C@H]2O)[C@H](O)[C@H](O)[C@H]1O)c1ccccc1` gave a parasite growth, % of DMSO control in test [1] of 61.2%. For the same compound, in test [2], the parasite growth remaining, % of DMSO control (lower = more inhibition) was 17.6%. This compound also registered a parasite growth, % of control (lower = inhibition) in test [3] of 37.7%. Also, the growth, % of control in test [4] came out at 60.6%.
For `C=C[C@@H]1CN2CCC1C[C@H]2[C@H](O)c1ccnc2ccccc12` (stereo partly specified) the same measures were 26.8%, 10.8%, 46.5% and 21.5%.
For `C[C@@H]1O[C@@H](O[C@@H]2C=C3CC[C@@H]4[C@@H](CC[C@]5(C)[C@H](c6ccc(=O)oc6)CC[C@@]45O)[C@@]3(C)CC2)[C@H](O)[C@H](O)[C@H]1O` the same measures were 79%, 94.6%, 96.7% and 94.5%.
For `CC(=Cc1csc(C)n1)[C@@H]1C[C@H]2O[C@]2(C)CCC[C@H](C)[C@@H](O)[C@@H](C)C(=O)C(C)(C)[C@@H](O)CC(=O)O1` the same measures were 15.3%, 15.7%, 35.2% and 16.9%.
For `C[C@](O)(COc1ccc(C#N)cc1)C(=O)Nc1ccc(C#N)c(C(F)(F)F)c1`, the parasite growth, % of DMSO control in test [1] was 6.31%. Further, the parasite growth remaining, % of DMSO control (lower = more inhibition) in test [2] worked out at 92.3%. The compound also returned a parasite growth, % of control (lower = inhibition) in test [3] of 20.8%. The growth, % of control in test [4] worked out at 9.27%.
In turn, `O=C(O)CNC(=O)c1c(O)c2ccccc2n(Cc2ccccc2)c1=O` came in with a parasite growth, % of DMSO control in test [1] of 88%. In addition, the parasite growth remaining, % of DMSO control (lower = more inhibition) in test [2] was 93.4%. This compound also came in with a parasite growth, % of control (lower = inhibition) in test [3] of 75.1%. The growth, % of control in test [4] came to 105%.
For the compound `CCCN1CCO[C@@H]2c3cc(O)ccc3OC[C@@H]21`, the parasite growth, % of DMSO control in test [1] was 98.1%. Further, the parasite growth remaining, % of DMSO control (lower = more inhibition) in test [2] is 99.7%. In test [3], this compound had a parasite growth, % of control (lower = inhibition) of 91%. This compound also returned a growth, % of control in test [4] of 77.3%.
For `O=S(=O)(CC1CS1)c1ccc(Oc2ccccc2)cc1` (stereo unspecified) the same measures were 94.4%, 104%, 73.8% and 106%.
For `COc1ccc2c(c1)CN(C)CC2c1ccc(Cl)c(Cl)c1` (stereo unspecified) the same measures were 12.3%, 40.2%, 15.9% and 9.4%.
For `C[C@@H]1CC[C@@]2(OC1)O[C@H]1C[C@H]3[C@@H]4CC=C5C[C@@H](O[C@@H]6O[C@H](CO)[C@@H](O[C@@H]7O[C@@H](C)[C@H](O)[C@@H](O)[C@@H]7O)[C@H](O)[C@@H]6O[C@@H]6O[C@@H](C)[C@H](O)[C@@H](O)[C@@H]6O)CC[C@]5(C)[C@@H]4CC[C@]3(C)[C@@H]1[C@H]2C` the same measures were 57.2%, 52.8%, 61.5% and 28.8%.
In test [1], `Cc1ccccc1-n1c(Cn2ncc3c(N)ncnc32)nc2cccc(C)c2c1=O` had a parasite growth, % of DMSO control of 48.8%. The parasite growth remaining, % of DMSO control (lower = more inhibition) in test [2] was determined as 94.1%. The parasite growth, % of control (lower = inhibition) in test [3] worked out at 37%. In test [4], this compound registered a growth, % of control of 53.3%.
